Where “and” joins values, the source holds several entries; their conditions need not be identical. Equal entries are not always repeated. About 2,000 (36%) of roughly 5,500 compounds were called active. Another 18% or so got no clear call; they are omitted. Rule as the data show it: active = normalized growth mostly below about 0.91 (no sharp cut-off); inconclusive = no clear call, values can overlap the other calls; inactive = mostly above about 0.92. This is one part of the list.
Experiment: chemical genetic growth profiling, strain panel (AID 1159580);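 also: tested at 20 µM; growth read once vehicle control cultures reached saturation at 30 °C; 1 = growth at the plate median or of vehicle wells; lower values mean less growth of the strain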
Conditions: S. cerevisiae deletion strains, growth OD

Measured: normalized growth

NC[C@@H]1O[C@H](O[C@@H]2[C@@H](CO)OC(O[C@@H]3[C@@H](O)[C@H](N)C[C@H](N)[C@H]3OC3O[C@H](CN)[C@@H](O)[C@H](O)[C@H]3N)[C@@H]2O)[C@H](N)[C@@H](O)[C@@H]1O (some centres not stated)
inactive: locus YAL013W, strain DEP1, hits give low values 1 | locus YAL021C, strain ccr4, hits give low values 1.01 | locus YAL026C, strain drs2, hits give low values 1.02 | locus YAL030W, strain snc1, hits give low values 1.02 | locus YBL061C, strain skt5, hits give low values 1.03 | locus YBR009C, strain hhf1, hits give low values 1.03 | locus YBR021W, strain FUR4, hits give low values 0.966 | locus YBR023C, strain chs3, hits give low values 1.06 | locus YBR171W, strain sec66, hits give low values 1.04 | locus YBR229C, strain ROT2, hits give low values 1 | locus YBR231C, strain swc5, hits give low values 1.01 | locus YBR279W, strain paf1, hits give low values 1.01 | locus YCL011C, strain gbp2, hits give low values 1.03 | locus YCL016C, strain dcc1, hits give low values 1.05 | locus YCL029C, strain bik1, hits give low values 1.02 | locus YCL061C, strain MRC1, hits give low values 1.01 | locus YCL069W, strain vba3, hits give low values 1.02 | locus YCR088W, strain abp1, hits give low values 1.02 | locus YDL005C, strain med2, hits give low values 1.01 | locus YDL035C, strain GPR1, hits give low values 1.01 | locus YDL040C, strain nat1, hits give low values 1.02 | locus YDL074C, strain BRE1, hits give low values 1.01 | locus YDL101C, strain DUN1, hits give low values 1.01 | locus YDL134C, strain PPH21, hits give low values 1 | locus YDL185W, strain tfp1, hits give low values 1.01 | locus YDL192W, strain arf1, hits give low values 1.02 | locus YDR001C, strain nth1, hits give low values 1.02 | locus YDR069C, strain doa4, hits give low values 1.03 | locus YDR101C, strain arx1, hits give low values 1 | locus YDR137W, strain rgp1, hits give low values 1.06 | locus YDR150W, strain NUM1, hits give low values 1.01 | locus YDR159W, strain sac3, hits give low values 0.997 | locus YDR162C, strain NBP2, hits give low values 1.01 | locus YDR195W, strain ref2 1.01 | locus YDR297W, strain sur2, hits give low values 1.02 | locus YDR318W, strain mcm21, hits give low values 1.01 | locus YDR334W, strain swr1, hits give low values 1.02 | locus YDR335W, strain msn5, hits give low values 1.02 | locus YDR388W, hits give low values 1.01 | locus YDR392W, strain spt3, hits give low values 0.944 | locus YDR502C, strain sam2, hits give low values 1.03 | locus YEL003W, strain gim4, hits give low values 1.02 | locus YEL037C, strain rad23, hits give low values 1.03 | locus YEL061C, strain CIN8 (second series), hits give low values 1.03 | locus YEL061C, strain CIN8, hits give low values 1.01 | locus YER015W, strain faa2, hits give low values 1.03 | locus YER016W, strain bim1, hits give low values 1.02 | locus YER110C, hits give low values 1.01 | locus YER111C, strain swi4, hits give low values 1.02 | locus YER155C, strain BEM2 (second series), hits give low values 0.973 | locus YER155C, strain BEM2, hits give low values 1.01 | locus YER167W, strain BCK2, hits give low values 1.02 | locus YFR010W, strain ubp6, hits give low values 1.03 | locus YGL078C, strain dbp3, hits give low values 1.01 | locus YGL086W, strain mad1, hits give low values 1 | locus YGL167C, strain pmr1, hits give low values 1.03 | locus YGL173C, strain kem1, hits give low values 1.03 | locus YGL227W, strain vid30, hits give low values 1.03 | locus YGL240W, strain doc1, hits give low values 1 | locus YGL248W, strain PDE1, hits give low values 1.01 | locus YGL253W, strain hxk2, hits give low values 1.03 | locus YGR078C, strain PAC10, hits give low values 1.02 | locus YGR135W, strain pre9, hits give low values 1.07 | locus YGR229C, strain SMI1, hits give low values 1 | locus YGR252W, strain gcn5, hits give low values 0.957 | locus YHR013C, strain ard1, hits give low values 1.05 | locus YHR027C, strain rpn1, hits give low values 1.03 | locus YHR030C, strain SLT2, hits give low values 1.02 and 0.985 | locus YHR079C, strain IRE1 (second series), hits give low values 1.02 | locus YHR079C, strain IRE1, hits give low values 0.983 | locus YHR094C, strain hxt1, hits give low values 1.01 | locus YHR129C, strain ARP1, hits give low values 1 | locus YHR142W, strain chs7, hits give low values 1.05 | locus YHR200W, strain rpn10, hits give low values 1.03 | locus YIL066C, strain RNR3, hits give low values 1.03 | locus YIL073C, strain SPO22, hits give low values 1.07 | locus YIL125W, strain kgd1, hits give low values 1.02 | locus YIR030C, strain dcg1, hits give low values 1.01 | locus YJL092W, strain hpr5, hits give low values 1.03 | locus YJL095W, strain BCK1 (second series), hits give low values 1.03 | locus YJL095W, strain BCK1, hits give low values 1.02 and 0.991 | locus YJL115W, strain asf1, hits give low values 1.03 | locus YJL129C, strain trk1, hits give low values 1.06 | locus YJL134W, strain LCB3, hits give low values 0.993 | locus YJL154C, strain vps35, hits give low values 1.02 | locus YJL164C, strain tpk1, hits give low values 1.01 | locus YJL166W, strain qcr8, hits give low values 1.04 | locus YJL168C, strain set2, hits give low values 1.01 | locus YJL187C, strain SWE1 (second series), hits give low values 1.01 | locus YJL187C, strain SWE1, hits give low values 1.01 | locus YJR043C, strain POL32, hits give low values 1.01 | locus YJR066W, strain TOR1, hits give low values 0.929
